# Inconclusive results are not listed. Activity calls are given as the source filed them. How the source made its calls, unless noted: active means hit-call score of the fitted dose curve at least 0.9, where 1 is the maximum; inactive means score below 0.9.
# How the values were obtained:
# [1] = read-out: Nuclear factor erythroid 2-related factor 2 (Homo sapiens) (UniProt Q16236); assay: LTEA_HepaRG_NFE2L2: Life Technologies and Expression Analysis (LTEA) Assay for Nuclear factor erythroid 2-related factor 2 (NFE2L2) Transcription Factor using HepaRG (AID 2283527); details: mRNA level, 48 h; actives raise or lower the signal;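 on outcome: TaqMan qRT-PCR transcript level normalised to ACTB GAPDH and POLR2A housekeeping genes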
# How it was run: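 HepaRG, 48 h dosing, 8-pt half-log series from 100 uM in 0.5% DMSO, duplicates. Read-out: NFE2L2 mRNA by qRT-PCR (ACTB/GAPDH/POLR2A normalization). Bidirectional curve fit vs DMSO baseline.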
# [2] = read-out: succinate dehydrogenase complex iron sulfur subunit B (SDHB), SDHB (gene 6390); assay: LTEA_HepaRG_SDHB: Life Technologies and Expression Analysis (LTEA) Assay for succinate dehydrogenase complex iron sulfur subunit B (SDHB) using HepaRG (AID 2283528); details: mRNA level, 48 h; actives raise or lower the signal
# How it was run: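 HepaRG, 48 h exposure, 8-pt half-log series from 100 uM in 0.5% DMSO, duplicates. Readout: SDHB mRNA by Fluidigm qRT-PCR vs housekeeping genes; bidirectional fit relative to DMSO.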
# [3] = read-out: Signal transducer and activator of transcription 3 (Homo sapiens) (UniProt P40763); assay: LTEA_HepaRG_STAT3: Life Technologies and Expression Analysis (LTEA) Assay for Signal transducer and activator of transcription (STAT3) using HepaRG (AID 2283529); details: mRNA level, 48 h; actives raise or lower the signal
# How it was run: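 HepaRG, 48 h exposure, 8-pt half-log series (top 100 uM), 0.5% DMSO vehicle, duplicates. Readout: STAT3 transcript by Fluidigm qRT-PCR, housekeeping-normalized; bidirectional fit vs DMSO baseline.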
# [4] = read-out: solute carrier (SLCO1B1), SLCO1B1 (gene 10599); assay: LTEA_HepaRG_SLCO1B1: Life Technologies and Expression Analysis (LTEA) Assay for solute carrier (SLCO1B1) using HepaRG (AID 2283530); details: mRNA level, 48 h; actives raise or lower the signal
# How it was run: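 Gain or loss of SLCO1B1 mRNA is fitted against the 0.5% DMSO vehicle in human HepaRG liver cells treated 48 h at up to 100 uM in half-log steps. Expression comes from qRT-PCR normalized to endogenous controls.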
# [5] = read-out: sulfotransferase 2A1 (SULT2A1), SULT2A1 (gene 6822); assay: LTEA_HepaRG_SULT2A1: Life Technologies and Expression Analysis (LTEA) Assay for sulfotransferase 2A1 (SULT2A1) using HepaRG (AID 2283531); details: mRNA level, 48 h; actives raise or lower the signal
# How it was run: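 Cells were plated and cultured 48 h, switched to serum-free induction medium, then dosed in duplicate for 48 h (8 concentrations, max 100 uM). RNA was isolated and SULT2A1 expression measured by qRT-PCR; gain or loss of signal fitted relative to DMSO.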
# [6] = read-out: Transforming Growth Factor (TGFA), TGFA (gene 7039); assay: LTEA_HepaRG_TGFA: Life Technologies and Expression Analysis (LTEA) Assay for Transforming Growth Factor (TGFA) using HepaRG (AID 2283532); details: mRNA level, 48 h; actives raise or lower the signal
# How it was run: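 qRT-PCR read-out of TGFA transcript, normalized to three housekeeping genes, fitted bidirectionally against 0.5% DMSO baseline. Human HepaRG cultures received chemicals for 48 h at eight half-log concentrations, top 100 uM.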
# [7] = read-out: Transforming Growth Factor (TGFB1), TGFB1 (gene 7040); assay: LTEA_HepaRG_TGFB1: Life Technologies and Expression Analysis (LTEA) Assay for Transforming Growth Factor (TGFB1) Transporter using HepaRG (AID 2283533); details: mRNA level, 48 h; actives raise or lower the signal
# How it was run: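 Expression change of TGFB1 in human HepaRG cells is measured after a 48 h chemical exposure, up to 100 uM in 0.5% DMSO vehicle. Curves are fitted in both directions relative to the DMSO baseline.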
# TIMP1, TIMP1 (gene 7076) = assay: LTEA_HepaRG_TIMP1: Life Technologies and Expression Analysis (LTEA) Assay for TIMP1 using HepaRG (AID 2283534); details: mRNA level, 48 h; actives raise or lower the signal
# How it was run: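 We dosed human liver HepaRG cultures for 48 hours with up to 100 uM test chemical and measured TIMP1 expression by qRT-PCR. Activity in either direction is fitted relative to the 0.5% DMSO vehicle.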
# [8] = read-out: Tumor necrosis factor receptor 1 (TNFRSF1A), TNFRSF1A (gene 7132); assay: LTEA_HepaRG_TNFRSF1A: Life Technologies and Expression Analysis (LTEA) Assay for Tumor necrosis factor receptor 1 (TNFRSF1A) using HepaRG (AID 2283535); details: mRNA level, 48 h; actives raise or lower the signal
# How it was run: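 Expression of TNFRSF1A in human HepaRG liver cells was measured by qRT-PCR 48 h after chemical dosing (maximum 100 uM). Bidirectional curve fitting used 0.5% DMSO as baseline.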
# [9] = read-out: Thyroid Hormone Responsive (THRSP), THRSP (gene 7069); assay: LTEA_HepaRG_THRSP: Life Technologies and Expression Analysis (LTEA) Assay for Thyroid Hormone Responsive (THRSP) using HepaRG (AID 2283536); details: mRNA level, 48 h; actives raise or lower the signal
# How it was run: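 qRT-PCR read-out (Fluidigm TaqMan), housekeeping-normalized (ACTB/GAPDH/POLR2A). HepaRG, 48 h chemical exposure, 8-pt half-log series from 100 uM in 0.5% DMSO, duplicates. Bidirectional curve fit vs 0.5% DMSO baseline.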
# [10] = read-out: Cellular tumor antigen p53 (Homo sapiens) (UniProt P04637); assay: LTEA_HepaRG_TP53: Life Technologies and Expression Analysis (LTEA) Assay for Tumor Protein P53 (TP53) using HepaRG (AID 2283537); details: mRNA level, 48 h; actives raise or lower the signal
# How it was run: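 HepaRG, 48 h exposure, top 100 uM, half-log 8-point, 0.5% DMSO vehicle, duplicates. Read: TP53 mRNA by TaqMan qRT-PCR, normalised to ACTB/GAPDH/POLR2A; bidirectional fit vs DMSO.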
# [11] = read-out: UDP glucuronosyltransferase (UGT1A1), UGT1A1 (gene 54658); assay: LTEA_HepaRG_UGT1A1: Life Technologies and Expression Analysis (LTEA) Assay for UDP glucuronosyltransferase (UGT1A1) using HepaRG (AID 2283538); details: mRNA level, 48 h; actives raise or lower the signal
# How it was run: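 Cells are plated, cultured 48 h, switched to serum-free induction medium, then dosed 48 h at eight concentrations (max 100 uM, 0.5% DMSO). RNA is isolated and UGT1A1 expression measured by qRT-PCR; changes versus DMSO are fitted in both directions.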
# [12] = read-out: UDP glucuronosyltransferase (UGT1A6), UGT1A6 (gene 54578); assay: LTEA_HepaRG_UGT1A6: Life Technologies and Expression Analysis (LTEA) Assay for UDP glucuronosyltransferase (UGT1A6) using HepaRG (AID 2283539); details: mRNA level, 48 h; actives raise or lower the signal
# How it was run: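 Endpoint is UGT1A6 transcript induction or loss in a human liver cell line, quantified by TaqMan qRT-PCR 48 h after dosing. Concentrations ran from 100 uM downward in half-log steps in 0.5% DMSO; activity was fitted in both directions versus vehicle.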
# [13] = LTEA_HepaRG_LDH_cytotoxicity: Cytotoxicity Assessment in the Life Technologies and Expression Analysis (LTEA) Assay (AID 2283563; active means hit-call score of the fitted dose curve at least 0.9, where 1 is the maximum;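 on AC50: LDH activity released into spent culture medium as a marker of cell death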)
# How it was run: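 Human HepaRG hepatic cells are treated with test chemicals for 48 h at up to 100 uM in 0.5% DMSO. Cytotoxicity is scored from medium LDH against the vehicle control.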
# [14] = TOX21_p53_BLA_p2_viability: Viability Assessment in the Tox21 HCT-116 p53 Agonism Beta-lactamase Assay, Phase 2 (AID 2283591; active means hit-call score of the fitted dose curve at least 0.9, where 1 is the maximum;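 further: compound exposure lasted 16 h at 37 °C; actives lower the ATP signal meaning cytotoxicity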)
# How it was run: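 HCT116 p53-bla cells, 4000/well, dosed after 5 h plating (217-fold dilution of DMSO stocks) and incubated 16 h at 37C. Viability taken as cellular ATP by CellTiter-Glo luminescence after 30 min RT; signal loss marks cytotoxicity.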
# [15] = biological target: Cellular tumor antigen p53 (Homo sapiens) (UniProt P04637); assay: TOX21_p53_BLA_p3_ratio: Tox21 HCT-116 p53 Agonism Beta-lactamase Assay, Ratio, Phase 3 (AID 2283596; active means hit-call score of the fitted dose curve at least 0.9, where 1 is the maximum)
# Cellular tumor antigen p53 (Homo sapiens), sequence (P04637 whole entry, looked up): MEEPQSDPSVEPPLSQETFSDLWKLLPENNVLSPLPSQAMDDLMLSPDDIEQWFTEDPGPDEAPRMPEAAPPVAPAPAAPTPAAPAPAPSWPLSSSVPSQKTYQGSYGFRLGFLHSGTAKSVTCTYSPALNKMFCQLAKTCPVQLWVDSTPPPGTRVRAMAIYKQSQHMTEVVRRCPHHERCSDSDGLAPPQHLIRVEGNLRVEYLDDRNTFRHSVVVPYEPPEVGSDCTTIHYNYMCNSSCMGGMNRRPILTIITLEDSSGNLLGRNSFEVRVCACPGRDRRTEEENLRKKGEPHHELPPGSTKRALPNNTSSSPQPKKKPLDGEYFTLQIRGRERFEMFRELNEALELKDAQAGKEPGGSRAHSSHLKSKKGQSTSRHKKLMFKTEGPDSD
# How it was run: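 Cells were seeded at 4000/well, rested 5 h at 37C, then dosed with DMSO compound solutions (217-fold dilution) for 16 h. CCF4-AM substrate was loaded for 2 h at room temperature, and the 460/530 nm emission ratio was fitted for gain of signal versus DMSO.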
# [16] = read-out: X-box binding protein 1 (XBP1), XBP1 (gene 7494); assay: LTEA_HepaRG_XBP1: Life Technologies and Expression Analysis (LTEA) Assay for X-box binding protein 1 (XBP1) using HepaRG (AID 2283540); details: mRNA level, 48 h; actives raise or lower the signal
# How it was run: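 Human HepaRG monolayers receive test chemical for 48 h across an eight-point half-log series starting at 100 uM. XBP1 mRNA gain or loss is scored against DMSO by qRT-PCR.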
# [17] = ATG_XTT_Cytotoxicity: Cytotoxicity Assessment in the Attagene TRANS-FACTORIAL HepG2 Assay (AID 2283584; active means hit-call score of the fitted dose curve at least 0.9, where 1 is the maximum;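 on AC50: XTT signal for cell number as viability in transfected HepG2 cells; cells exposed to compound for 24 h before reading; active means loss of viability signal versus DMSO baseline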)
# How it was run: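 Transfect HepG2 with GAL4-UAS reporter units, dose compound, incubate 24 h, then measure viable cell number by XTT. Fit concentration response against DMSO baseline.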
# [18] = biological target: Cellular tumor antigen p53 (Homo sapiens) (UniProt P04637); assay: TOX21_p53_BLA_p2_ratio: Tox21 HCT-116 p53 Agonism Beta-lactamase Assay, Ratio, Phase 2 (AID 2283592; active means hit-call score of the fitted dose curve at least 0.9, where 1 is the maximum)
# How it was run: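 Cleaved-to-uncleaved substrate ratio (460 vs 530 nm) measured in HCT116 cells with an inducible beta-lactamase reporter linked to p53 activity. Compounds incubated 16 h at 37C before 2 h room-temperature CCF4-AM loading.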
# Nuclear factor erythroid 2-related factor 2 (Homo sapiens), sequence (Q16236 whole entry, looked up): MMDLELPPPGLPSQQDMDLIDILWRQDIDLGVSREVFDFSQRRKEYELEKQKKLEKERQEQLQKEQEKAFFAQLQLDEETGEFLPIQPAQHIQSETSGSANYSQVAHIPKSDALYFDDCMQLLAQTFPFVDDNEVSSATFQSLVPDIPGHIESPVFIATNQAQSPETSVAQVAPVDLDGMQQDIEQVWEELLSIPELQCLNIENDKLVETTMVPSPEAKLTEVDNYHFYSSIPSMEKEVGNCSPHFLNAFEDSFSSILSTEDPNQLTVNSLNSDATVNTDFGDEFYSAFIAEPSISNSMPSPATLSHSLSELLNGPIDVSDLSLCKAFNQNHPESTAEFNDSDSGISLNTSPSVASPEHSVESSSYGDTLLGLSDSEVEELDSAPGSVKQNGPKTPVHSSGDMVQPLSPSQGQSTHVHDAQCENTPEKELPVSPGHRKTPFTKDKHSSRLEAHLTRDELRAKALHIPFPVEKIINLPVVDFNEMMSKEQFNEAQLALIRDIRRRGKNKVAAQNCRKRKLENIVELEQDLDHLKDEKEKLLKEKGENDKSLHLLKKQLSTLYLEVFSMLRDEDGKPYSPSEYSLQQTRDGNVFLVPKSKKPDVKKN
# Signal transducer and activator of transcription 3 (Homo sapiens), sequence (P40763 whole entry, looked up): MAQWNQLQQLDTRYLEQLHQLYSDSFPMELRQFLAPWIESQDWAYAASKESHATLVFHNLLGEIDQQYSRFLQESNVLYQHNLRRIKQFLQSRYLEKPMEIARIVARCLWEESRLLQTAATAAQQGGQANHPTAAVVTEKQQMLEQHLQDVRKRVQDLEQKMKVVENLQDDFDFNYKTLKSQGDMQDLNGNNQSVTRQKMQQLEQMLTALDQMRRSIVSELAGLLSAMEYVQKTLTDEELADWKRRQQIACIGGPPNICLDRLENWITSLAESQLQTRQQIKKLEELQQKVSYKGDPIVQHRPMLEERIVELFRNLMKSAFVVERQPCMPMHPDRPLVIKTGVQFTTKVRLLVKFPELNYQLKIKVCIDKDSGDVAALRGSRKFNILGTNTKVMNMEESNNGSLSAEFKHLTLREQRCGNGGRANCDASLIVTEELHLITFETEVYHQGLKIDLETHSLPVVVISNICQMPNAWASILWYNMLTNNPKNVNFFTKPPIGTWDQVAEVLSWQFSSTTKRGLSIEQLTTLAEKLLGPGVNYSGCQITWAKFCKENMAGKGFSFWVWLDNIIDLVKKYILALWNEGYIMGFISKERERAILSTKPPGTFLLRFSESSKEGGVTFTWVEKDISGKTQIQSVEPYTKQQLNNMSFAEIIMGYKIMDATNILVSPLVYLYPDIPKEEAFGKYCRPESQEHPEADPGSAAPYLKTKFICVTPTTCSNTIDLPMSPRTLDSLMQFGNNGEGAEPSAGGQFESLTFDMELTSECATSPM
smiles,measurement,setting,value
CCCOc1sc(C(=O)N2CCC(c3cc(CN)ccc3F)CC2)c(C)c1Br,outcome,[1],inactive
same,outcome,[2],inactive
same,outcome,[3],inactive
same,outcome,[4],inactive
same,outcome,[5],inactive
same,outcome,[6],inactive
same,outcome,[7],inactive
same,outcome,"TIMP1, TIMP1 (gene 7076)",inactive
same,outcome,[8],inactive
same,outcome,[9],inactive
same,outcome,[10],inactive
same,outcome,[11],inactive
same,outcome,[12],inactive
same,outcome,[13],inactive
same,AC50,[14],43.2 µM (active)
same,AC50,[15],80.4 µM (active)
Cc1oc(-c2ccccc2)nc1CCOc1ccc(C[C@H](Nc2ccccc2C(=O)c2ccccc2)C(=O)O)cc1,AC50,[1],11.9 µM (active)
same,AC50,[2],26.1 µM (active)
same,AC50,[3],21.2 µM (active)
same,AC50,[4],23.4 µM (active)
same,AC50,[5],23.4 µM (active)
same,AC50,[6],0.0617 µM (active)
same,AC50,[7],31.3 µM (active)
same,outcome,"TIMP1, TIMP1 (gene 7076)",inactive
same,AC50,[8],26.7 µM (active)
same,AC50,[9],24 µM (active)
same,AC50,[10],86.1 µM (active)
same,AC50,[11],23.1 µM (active)
same,AC50,[12],16.8 µM (active)
same,outcome,[16],inactive
same,AC50,[13],28.7 µM (active)
same,outcome,[17],inactive
same,AC50,[14],7.33 µM (active)
same,AC50,[18],72.3 µM (active)
same,AC50,[15],39.9 µM (active)
Oc1cccc(O)c1,outcome,[1],inactive
same,outcome,[2],inactive
same,outcome,[3],inactive
same,outcome,[4],inactive
same,outcome,[6],inactive
same,outcome,[7],inactive
same,outcome,"TIMP1, TIMP1 (gene 7076)",inactive
same,outcome,[8],inactive
same,outcome,[9],inactive
same,outcome,[10],inactive
same,outcome,[11],inactive
same,outcome,[12],inactive
same,outcome,[16],inactive
same,outcome,[13],inactive
same,outcome,[17],inactive
same,outcome,[14],inactive
same,outcome,[18],inactive
same,outcome,[15],inactive
CCCCCCCCCCCCc1ccccc1S(=O)(=O)O,AC50,[1],19.9 µM (active)
same,outcome,[2],inactive
same,outcome,[3],inactive
same,AC50,[4],79.6 µM (active)
same,AC50,[5],83.4 µM (active)
same,AC50,[6],32.5 µM (active)
same,outcome,[7],inactive
same,outcome,"TIMP1, TIMP1 (gene 7076)",inactive
same,outcome,[8],inactive
same,AC50,[9],5.53 µM (active)
same,AC50,[10],58.1 µM (active)
same,AC50,[11],12 µM (active)
same,outcome,[12],inactive
same,outcome,[16],inactive
same,AC50,[13],77.7 µM (active)
same,AC50,[17],156 µM (active)
